We go through 9 compounds from PubChem BioAssay (Tox21).

Assay [1] in a line: qHTS assay to identify small molecule agonists of the NFkB signaling pathway (AID 1159509; active means well fitted curve in the direction sought with a large enough effect in the signal ratio in the repeat runs, not every such curve was filed as active; the % refers to the signal ratio; further: series mostly up to about 61 µM; on the % scale 0 is the no-effect control and ±100 the full control effect). Summed up:
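NFkB-bla ME-180 cells carry a beta-lactamase reporter under an NF-kB response element. They were plated overnight, then exposed to compounds for 5 h at 37 C. Read-out is LiveBLAzer FRET after 1.5 hr at room temperature (405 nm excitation; 460/530 nm emission).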

Assay [2] in a line: qHTS assay to identify small molecule agonists of the NFkB signaling pathway - cell viability counter screen (AID 1159515; calls by dose curve; further: series mostly up to about 61 µM; on the % scale 0 is the no-effect control and ±100 the full control effect; nearly all actives have a fitted effect of over 55% in size). Put shortly:
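NFkB-bla ME-180 cells, 2,000/well, were plated overnight at 37 C, 5% CO2, then exposed to compounds in DMSO for 5 hr. After the bla FRET read, CellTiter-Glo was added to the same wells; luminescence was read after 30 min at room temperature.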

A short description of assay [3]: qHTS assay to identify small molecule antagonists of the retinoid-related orphan receptor gamma (ROR-gamma) signaling pathway - cell viability counter screen (AID 1159520). Further: nearly all actives have a fitted effect of over 50% in size. Further: potency means the concentration at half of the fitted maximal effect. Put shortly:
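Tet-on ROR gamma CHO cells were given compounds for 2 hr, then doxycycline hyclate at 1 uM final, and incubated 16 hr at 37 C. Viability was measured as ATP content by CellTiter-Glo luminescence.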

In assay [4] the target is Nuclear receptor ROR-gamma (Homo sapiens) (UniProt P51449). The assay can be described thus: qHTS assay to identify small molecule antagonists of the retinoid-related orphan receptor gamma (ROR-gamma) signaling pathway (AID 1159521; further: nearly all actives have a fitted effect of over 50% in size; further: potency means the concentration at half of the fitted maximal effect). Summed up: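 Luminescence readout (ONE-Glo, 30 min RT) after 16 h doxycycline induction; loss of signal scored as antagonism. CHO cells with TET-inducible RORγ and RORE-LUC reporter; compounds added 2 h before 1 uM final doxycycline.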

A short description of assay [5]: qHTS assay to identify small molecule agonists of the AP-1 signaling pathway - cell viability counter screen (AID 1159525; calls by dose curve; further: nearly all actives have a fitted effect of over 55% in size). Summed up:
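AP-1-bla ME-180 cells in Opti-MEM with 0.5% dialyzed FBS, compound exposure 5 h at 37 C in 15-point titration. Viability read in the same wells as ATP content by CellTiter-Glo luminescence, normalised to tetra-n-octylammonium bromide and DMSO controls.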

The nature of assay [6]: qHTS assay to identify small molecule agonists of the AP-1 signaling pathway (AID 1159526; calls by dose curve; further: on the % scale 0 is the no-effect control and ±100 the full control effect).
The nature of assay [7]: qHTS assay to identify small molecule antagonists of the retinoic acid receptor (RAR) signaling pathway (AID 1159552; further: on the % scale 0 is the no-effect control and ±100 the full control effect; nearly all actives have a fitted effect of over 50% in size). Summed up:
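Luminescence from a RARE luciferase reporter in C3RL4 cells served as read-out. Cells received compounds together with 1 uM final retinol and incubated 6 hr at 37 C before detection reagent was added for 30 min at room temperature.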

The nature of assay [8]: qHTS assay to identify small molecule agonists of the retinoic acid receptor (RAR) signaling pathway (AID 1159553). Further: potency means the concentration at half of the fitted maximal effect. On activation: on the % scale 0 is the no-effect control and ±100 the full control effect. Put shortly: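 C3RL4 cells carrying a RARE luciferase reporter were plated overnight at 37 C, then exposed to compounds in DMSO for 6 hr at 37 C and 5% CO2. Luminescence was read 30 min after luciferase reagent addition at room temperature.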
Assay [9] is described as follows: qHTS assay to identify small molecule agonists of the endoplasmic reticulum stress response signaling pathway - cell viability counter screen (AID 1159517; calls by dose curve; further: series mostly up to about 61 µM; on the % scale 0 is the no-effect control and ±100 the full control effect; nearly all actives have a fitted effect of over 50% in size). Summed up: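 ESRE-bla HeLa cells, 1,500 per well, seeded overnight then treated with compounds for 5 hr at 37 C. After the beta-lactamase read, viability in the same wells is measured by CellTiter-Glo luminescence after 30 min at room temperature.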

The nature of assay [10]: qHTS assay to identify small molecule agonists of the RXR signaling pathway - cell viability counter screen (AID 1159529). Further: nearly all actives have a fitted effect of over 50% in size. Further: potency means the concentration at half of the fitted maximal effect. Summed up:
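Luminescence from CellTiter-Glo (30 min, RT) measured viability in the same wells as the beta-lactamase reporter readout. Cells: GeneBLAzer RXR-alpha HEK 293T, 2% charcoal-stripped FBS. Compound exposure 16 hr, 37 C.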

Assay [11] is described as follows: qHTS assay to identify small molecule antagonists of the retinoid acid receptor (RAR) signaling pathway - cell viability counter screen (AID 1159551). Further: nearly all actives have a fitted effect of over 35% in size. Further: potency means the concentration at half of the fitted maximal effect. Put shortly: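 C3RL4 cells were seeded overnight at 37 C, then treated with compounds plus 1 uM (final) retinol for 6 h at 37 C. Viability was read as ATP by CellTiter-Glo luminescence after 30 min at room temperature.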

Assay [12] in a line: qHTS assay to identify small molecule antagonists of the estrogen related receptor (ERR) signaling pathway - cell viability counter screen (AID 1224818). Further: potency means the concentration at half of the fitted maximal effect.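 Further: viability measured after 17.5 h of compound exposure.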 Put shortly: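 ERR reporter cells plated 6 h at 37 C/5% CO2, then compounds in DMSO pin-transferred and incubated 17.5 h at 37 C. Viability read as CellTiter-Fluor fluorescence after 30 min at 37 C.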
Assay [13] can be described thus: qHTS assay to identify small molecule agonists of the endoplasmic reticulum stress response signaling pathway (AID 1159516; active means well fitted activation curve with a large enough effect in the signal ratio in the repeat runs, not every such curve was filed as active; the % refers to the signal ratio; further: on the % scale 0 is the no-effect control and ±100 the full control effect). Put shortly:
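CellSensor ESRE-bla HeLa cells, carrying a beta-lactamase reporter driven by the ER stress response element, were plated overnight and exposed to compounds for 5 hr at 37 C. Reporter activity was read as FRET substrate fluorescence after 2 hr at room temperature.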

The nature of assay [14]: qHTS assay to identify small molecule antagonists of the estrogen related receptor (ERR) signaling pathway from Tox21 library - cell viability counter screen (AID 1224834). Further: nearly all actives have a fitted effect of over 30% in size. Further: potency means the concentration at half of the fitted maximal effect. Put shortly:
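ERR reporter cells were plated 6 h before compound addition, then exposed to test compounds in DMSO for 17.5 h at 37 C. Viability was read as CellTiter-Fluor fluorescence after a 30-minute incubation at 37 C.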

Assay [15] can be described thus: qHTS assay to identify small molecule antagonists of the estrogen related receptor signaling pathway with the pleiotropic PPARgamma coactivator (PGC) cell viability counter screen (AID 1224822; further: potency means the concentration at half of the fitted maximal effect). Summed up: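 PGC/ERR cells were seeded at 2,000 cells/well, rested 6 h at 37 C/5% CO2, then given compounds in DMSO by pin tool and incubated 17.5 h at 37 C. Viability came from CellTiter-Fluor fluorescence after 30 min.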

Assay [16] addresses Retinoic acid receptor RXR-alpha (Homo sapiens) (UniProt P19793). The assay can be described thus: qHTS assay to identify small molecule agonists of the RXR signaling pathway (AID 1159527; calls by dose curve; further: on the % scale 0 is the no-effect control and ±100 the full control effect; nearly all actives have a fitted effect of over 35% in size). Put shortly:
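Agonist mode; 9-cis retinoic acid positive control. HEK 293T UAS-bla reporter cells, 2% charcoal-stripped FBS, 16 hr compound exposure at 37 C/5% CO2. LiveBLAzer B/G FRET substrate 2 hr RT; ex 405, em 460/530 nm.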

Values joined by “and” are separate entries in the source; they are usually repeats but may differ in a detail not shown here. Identical values can stand only once. Inconclusive results are not listed. Unmarked numbers belong to inactive results. Active and inactive are the calls of the source. Unless noted, the call rests on the fitted dose curve; in most records, active means well fitted curve in the direction sought with a large enough effect in the repeat runs; inconclusive means weak or mixed curves; inactive means no such curve, though single readings can be large; an effect the other way counts as inactive or inconclusive.

Sequence of Retinoic acid receptor RXR-alpha (Homo sapiens) (P19793 whole entry, looked up): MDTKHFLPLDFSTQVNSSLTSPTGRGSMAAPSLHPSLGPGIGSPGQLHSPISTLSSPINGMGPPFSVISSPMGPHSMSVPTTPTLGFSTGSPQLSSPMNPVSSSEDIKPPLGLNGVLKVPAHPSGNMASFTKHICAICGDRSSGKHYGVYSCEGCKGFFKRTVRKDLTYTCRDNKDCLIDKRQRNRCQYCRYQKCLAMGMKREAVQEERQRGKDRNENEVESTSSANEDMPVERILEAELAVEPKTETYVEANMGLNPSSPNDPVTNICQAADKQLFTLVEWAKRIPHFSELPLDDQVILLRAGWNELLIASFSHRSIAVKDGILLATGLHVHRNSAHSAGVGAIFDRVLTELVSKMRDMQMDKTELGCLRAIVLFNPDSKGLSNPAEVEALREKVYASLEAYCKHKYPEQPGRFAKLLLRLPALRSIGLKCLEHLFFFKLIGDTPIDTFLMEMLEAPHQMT

Consider `O=C(Nc1ccc([N+](=O)[O-])cc1Cl)c1cc(Cl)ccc1O`, for which, in [1], the call was inactive. Moreover, the Potency entry in assay [2], in assay [4] and in assay [7] was “inactive” in each case. For the same compound, the Potency in [3] is 1.54 µM (active) and 920 nM (active); in [8], 43.3 nM (active) and 82 nM (active). Further, the viability change, negative = cytotoxic in [5] was 2.04% [at 15.8 µM]. Also, the activation in [6] was 4.2% [at 15.8 µM].

`OC1CCCCCCCCCCC1`: in assay [1], the compound was classed as inactive. Also, the Potency result in assay [2], in assay [9], in [3], in [4], in [5] and in assay [10] was “inactive” each time. Also, the Potency entry in [11], in assay [7] and in assay [8] was “inactive” throughout.

For `Nc1ccccc1N`, the result in [1] and in assay [6] was inactive. In addition, the Potency entry in assay [2], in assay [9], in assay [3], in assay [4], in assay [5] and in assay [10] was “inactive” throughout. Besides, the Potency result in assay [11], in [7] and in [12] was “inactive” each time. Also, in assay [8], the Potency was 1.25 µM (active) and 1.72 µM (active).

As to `CCCCC(CC)COP(=O)(OCC(CC)CCCC)OCC(CC)CCCC` (centres undefined), the result in [1] and in [6] was inactive. The Potency result in [2], in assay [13], in assay [9], in [3], in assay [4] and in assay [5] was “inactive” in each case. Also, the Potency entry in assay [11] and in [14] was “inactive” in each case.

As for `CCCCC/C=C/C=C/C=O`, the call in [1] and in assay [6] was inactive. Also, the Potency result in assay [2], in assay [9], in [4], in [5], in assay [11] and in [14] was “inactive” each time.

Regarding `COC(=O)C1=C(C)NC(C)=C(C(=O)OCCN(C)Cc2ccccc2)C1c1cccc([N+](=O)[O-])c1` (centres undefined), the compound was called inactive in assay [1]. The Potency entry in [2], in assay [13], in assay [9], in [5] and in [11] was “inactive” throughout. In addition, the Potency was 60.8 µM (active) in assay [3]; 30.5 µM (active) and 29.8 µM (active) in [4]; 24.4 µM (active) in assay [10]; 23.7 µM (active) in assay [12]; 23.7 µM (active) in assay [15]; 27.1 µM (active) and 23.7 µM (active) in [14].

For `O=C1OC2(c3cc(Br)c(O)c(Br)c3Oc3c2cc(Br)c(O)c3Br)c2c(Cl)c(Cl)c(Cl)c(Cl)c21`, the compound was classed as inactive in assay [1] and in [6]. Further, the Potency result in assay [2], in assay [9], in assay [3], in assay [5] and in assay [10] was “inactive” throughout. The Potency was 4.33 µM (active) in assay [11]; 6.12 µM (active) and 18.6 µM (active) in assay [14].

As to `C=C(C)C1CC=C(C)CC1` (centres undefined), the Potency result in [2], in [13], in assay [9], in assay [3], in assay [5] and in assay [11] was “inactive” throughout. The compound was classed as inactive in assay [6].

`C#C[C@]1(O)CC[C@H]2[C@@H]3CCc4cc(OC)ccc4[C@H]3CC[C@@]21C`: in [1], the result was inactive. For the same compound, the Potency entry in assay [2], in assay [13], in assay [9], in assay [3], in assay [4] and in assay [5] was “inactive” each time. Also, the Potency result in assay [16], in assay [10], in assay [11], in assay [7], in assay [8] and in assay [14] was “inactive” each time.
